Compound activity from PubChem.
USP7 block – blocks human USP7 ubiquitin-rhodamine cleavage; Q93009; purified USP7, Ub-rhodamine cleavage fluorescence; inhibition, % at 20 µM; 0.3% of 47,000 active; AID 1645854
USP10 inh – blocks human USP10 ubiquitin-rhodamine cleavage | purified USP10, Ub-rhodamine fluorescence, 60 min | Q14694 | inhibition, % at 20 µM | 1.1% of 47,000 active
UCHL1 block – blocks human UCHL1 ubiquitin-rhodamine cleavage; P09936; purified UCHL1, Ub-rhodamine cleavage fluorescence; inhibition, % at 20 µM; 0.2% of 47,000 active; AID 1645859
USP8 block – human USP8 deubiquitinase inhibition | P40818 | purified USP8, Ub-rhodamine cleavage fluorescence, 30 min | inhibition, % at 20 µM | 4.2% of 47,000 active | AID 1645853
* marks the source's active call; other numbers are inactive results. The list is not random: actives were taken first. Their share in the collection is about 5%. No stated cut-off is given here; in the data, active means inhibition above about 30%; inactive means the rest.

SMILES	USP7 block	USP10 inh	UCHL1 block	USP8 block
COc1ccc(NC(=O)c2ccc3[nH]c4c(c3c2)CC(C)CC4)cc1 (stereo unspecified)	2	4	2	26
Cc1cc(S(=O)(=O)N2CCC(c3c(C)[nH]c4ccccc34)CC2)ccc1F	-5	-3	1	10
Cc1c(C#N)c2ccccc2n1CC(=O)NCc1ccc2c(c1)OCO2	4	25	2	60*
COc1ccccc1CNC(=O)c1[nH]c(C)c(S(=O)(=O)N2CCCC2)c1C	3	2	6	0
NC(=O)c1nc(-c2ccc(OCc3ccccc3)cc2)nc2c1[nH]c(=O)n2-c1ccc2c(c1)OCO2	11	3	0	49*
COC(=O)c1cc2c(ccn2-c2ccc(F)cc2)n1CC(=O)NC1CCCCC1	7	16	-3	34*
COc1ccccc1CNC(=O)[C@H](C)NC(=O)C1CCN(C(=O)[C@H](Cc2ccccc2)NC(=O)OC(C)(C)C)CC1	1	-4	2	9
COc1ccc([N+](=O)[O-])cc1NC(=O)COC(=O)c1ccc2[nH]c3c(c2c1)CCCC3	12	50*	11	60*
CCOc1ccc2c(c1)c(=O)c(C(=O)c1ccc(F)cc1)cn2CC(=O)Nc1ccc(F)cc1	47*	20	30*	72*
O=C(COC(=O)c1cc2c(s1)CCC2)c1ccc2[nH]c(=O)[nH]c2c1	-22	4	7	70*
CC1Cc2ccccc2N1CC(=O)NCc1ccccc1Cl (stereo unspecified)	-47	-12	-38	-39
O=C(Nc1cccc(C(F)(F)F)c1)c1cc2c(s1)-c1ccccc1OC2	13	30	6	72*
CCOc1ccc(-n2ccnc(SCC(=O)Nc3ccccc3F)c2=O)cc1	21	16	-3	57*
Cn1c(SCC(=O)NCc2ccccc2)nnc1-c1cc2ccccc2o1	-2	5	4	30*
CCOC(=O)c1ccccc1NC(=O)Cc1c(C)n(C(=O)c2ccc(Cl)cc2)c2ccc(OC)cc12	-1	-2	0	-9
Cn1nc(C(=O)NCc2ccccc2)c2c1-c1ccsc1CC2	0	0	2	-7
O=C(Cn1c(=O)n(CCC(=O)N2CC=C(c3ccccc3)CC2)c(=O)c2ccccc21)NCc1ccco1	1	4	11	51*
O=C(Nc1cccnc1)c1[nH]nc2c1COc1ccccc1-2	-33	-1	-16	-10
Cc1ccc(-c2nc(Cn3cnc4ccccc4c3=O)cs2)cc1	9	15	1	37*
CCN1C(=O)Cc2cc(NS(=O)(=O)c3cc(C)ccc3C)ccc21	10	0	3	40*
COc1ccc(Cl)c(NC(=O)C2CC(=O)Nc3cc(-c4ccccc4)nn32)c1 (stereo unspecified)	9	13	4	32*
COCC1CCN(C(=O)CCC2CCCN(c3cc(NC4CC4)ncn3)C2)CC1 (stereo unspecified)	-8	-3	-1	-54
Cc1c(CNCc2ccc(F)cc2)c(C(=O)O)c(C)n1-c1ccccc1	-10	-8	-7	43*
COc1cccc(C(=O)Nc2cccn3nc(C)nc23)c1	3	1	1	12
Cc1ccc(NC(=O)C(NS(=O)(=O)c2cccc3cccnc23)C(C)C)c(C)c1 (stereo unspecified)	-12	-8	-6	-46
SMILES	USP7 block	USP10 inh	UCHL1 block	USP8 block
Cc1ccc(C(=O)c2cn(CC(=O)Nc3ccc(Cl)cc3)c3ccc(F)cc3c2=O)cc1	2	15	-4	60*
O=C1c2[nH]nc(-c3ccccc3O)c2C(c2ccc(F)cc2)N1Cc1ccco1 (stereo unspecified)	9	18	12	71*
CC(C)NC(=O)N1CC(=O)N2CC[C@@H](CC(=O)N3CCOCC3)[C@@H](CCCOc3ccccc3C1)C2	-2	0	4	5
O=C(CN(Cc1ccccc1)S(=O)(=O)c1ccccc1)NCc1ccccc1Cl	0	12	6	4
COc1ccccc1NC(=O)CN1C(=O)c2cccnc2Sc2ccccc21	4	-4	0	0
O=C(Cn1c(CN2CCCCC2)nc2sc3c(c2c1=O)CCCC3)N1CCc2ccccc21	-27	-5	-15	-20
COc1ccc(NC(=O)CNC(=O)c2ccc3nc(-n4cccc4)sc3c2)cc1	-22	28	11	82*
O=C(c1ccco1)C1C2C(=O)N(c3ccc(Br)cc3)C(=O)C2C2c3ccccc3C=CN12 (stereo unspecified)	-63	-15	-28	46*
COc1ccc(CN2Cc3ccccc3OC3(CCC(CO)CC3)C2)cc1 (stereo unspecified)	3	0	4	0
CN(CC1COc2ccccc2O1)C(=O)c1ccc(-c2cncnc2)nc1 (stereo unspecified)	6	0	1	6
CN1C(=O)[C@@H]2CN(S(=O)(=O)c3ccccc3Cl)CCN2C(=O)[C@H]1Cc1ccccc1	3	-1	1	5
CN(C)c1ccc(NC(=O)COC(=O)C2(c3ccc(F)cc3)CCCC2)cc1	5	2	5	72*
COc1ccc(C)cc1NC(=O)CN1C(=O)C2CCCC2=Nc2ccccc21 (stereo unspecified)	8	25	3	42*
Cc1cccc(NC(=O)CSc2nnc(NC(=O)c3ccc4ccccc4c3)s2)c1	13	44*	-1	5
CCOc1ccc(NC(=O)COc2ccccc2OC)c2cccnc12	0	2	-1	33*
COc1ccc(NC(=O)c2cnc(N3CCCCC3)nc2C)cc1OC	-10	-4	-3	-55
O=C(NC1CC1)C1(Cc2cccc(-c3cccnc3)c2)CCOCC1	10	-1	5	19
Cc1nc(CNC(=O)c2ccc(-c3noc(C4CC4)n3)cc2)no1	0	0	0	-3
Cc1cc(C(=O)CN2CCN(Cc3ccc4c(c3)OCO4)CC2)c(C)n1-c1ccc2c(c1)OCO2	-8	-8	0	21
CC(C)c1ccc(CNC(=O)c2nc3ccccc3[nH]2)cc1	7	8	2	1
CNC(=O)c1c2n(c3ncccc13)CCN(C(=O)c1ccncc1)C2	2	1	0	21
COc1ccc(C2CC(=O)c3cc(C#N)c(=O)n(-c4cc(C)ccc4C)c3C2)cc1OC (stereo unspecified)	-26	-9	-30	-171
CC(C)Cc1ccc(-c2cc(-c3ccc(C(F)(F)F)cc3)c(C#N)c(=O)[nH]2)cc1	35*	64*	-2	12
Cc1ccc(C(=O)Nc2ncn(CC(=O)Nc3ccccc3)n2)cc1	4	0	1	15
O[C@H]1[C@H](NCC2CCCC2)[C@@H](c2ccncc2)C[C@H]1O	1	0	0	16
COc1cc(OC)c2c(c1)C(=O)C1=C(COC(C)(O)C1)C2=O (stereo unspecified)	-13	0	16	68*
N#CCCc1c(-c2ccccc2)nc2[nH]c3ccccc3n2c1=O	13	12	6	39*
